# The source made the active and inactive calls. Rule for the calls: active = hit-call score of the fitted dose curve at least 0.9, where 1 is the maximum; inactive = score below 0.9.
# What was measured:
# Conditions in all cases: mRNA level, 48 h; actives raise or lower the signal
# [1] = read-out: Cytochrome P450 (CYP24A1), CYP24A1 (gene 1591); assay: LTEA_HepaRG_CYP24A1: Life Technologies and Expression Analysis (LTEA) Assay for Cytochrome P450 (CYP24A1) using HepaRG (AID 2283478)
# In short: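 qRT-PCR read-out: CYP24A1 transcript levels normalized to three housekeeping genes, bidirectional curve fits against 0.5% DMSO baseline. Human HepaRG cells treated 48 h with chemicals at eight concentrations from 100 uM in half-log steps.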
# [2] = read-out: Cytochrome P450 (CYP1A2), CYP1A2 (gene 1544); assay: LTEA_HepaRG_CYP1A2: Life Technologies and Expression Analysis (LTEA) Assay for Cytochrome P450 (CYP1A2) using HepaRG (AID 2283479)
# In short: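 HepaRG, 48 h exposure, top 100 uM, half-log 8-pt, 0.5% DMSO vehicle, duplicates. Readout: TaqMan qRT-PCR of CYP1A2 mRNA, housekeeping-normalized (ACTB/GAPDH/POLR2A). Gain/loss fit relative to DMSO baseline.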
# [3] = read-out: cysteine-aspartic acid protease (CASP8), CASP8 (gene 841); assay: LTEA_HepaRG_CASP8: Life Technologies and Expression Analysis (LTEA) Assay for cysteine-aspartic acid protease (CASP8) using HepaRG (AID 2283480)
# In short: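 qRT-PCR readout of CASP8 mRNA, normalized to three housekeeping genes, after 48 h chemical exposure of HepaRG cells; 8-point half-log series, top 100 uM, 0.5% DMSO vehicle. Bidirectional curve fitting against DMSO baseline.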
# [4] = read-out: Cytochrome P450 (CYP2B6), CYP2B6 (gene 1555); assay: LTEA_HepaRG_CYP2B6: Life Technologies and Expression Analysis (LTEA) Assay for Cytochrome P450 (CYP2B6) using HepaRG (AID 2283481)
# In short: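 Read-out is CYP2B6 mRNA by TaqMan qRT-PCR, normalized to three housekeeping genes and fitted bidirectionally against 0.5% DMSO baseline. Human HepaRG cells received test chemicals for 48 h, top concentration 100 uM, half-log dilutions.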
# [5] = read-out: Cytochrome P450 2C19 (Homo sapiens) (UniProt P33261); assay: LTEA_HepaRG_CYP2C19: Life Technologies and Expression Analysis (LTEA) Assay for CYP2C19 using HepaRG (AID 2283482)
# In short: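 HepaRG, 48 h chemical exposure, 8-pt half-log series from 100 uM in 0.5% DMSO, duplicates. Readout: CYP2C19 mRNA by TaqMan qRT-PCR, housekeeping-normalized. Bidirectional fit vs DMSO baseline; phenobarbital 1mM as induction control.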
# CYP2C8 (gene 1558) = assay: LTEA_HepaRG_CYP2C8: Life Technologies and Expression Analysis (LTEA) Assay for CYP2C8 using HepaRG (AID 2283483)
# In short: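 HepaRG (human liver line), 48 h chemical exposure, 8-pt half-log series from 100 uM, 0.5% DMSO vehicle. Readout: CYP2C8 transcript by qRT-PCR, housekeeping-normalized. Bidirectional fit vs DMSO baseline.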
# CYP2E1 (gene 1571) = assay: LTEA_HepaRG_CYP2E1: Life Technologies and Expression Analysis (LTEA) Assay for CYP2E1 using HepaRG (AID 2283485)
# In short: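 CYP2E1 transcript was measured by TaqMan qRT-PCR in human HepaRG cultures after 48 h chemical exposure (top 100 uM, half-log steps, 0.5% DMSO vehicle). Housekeeping-gene normalization; gain or loss fitted relative to DMSO baseline.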
# CYP4A11 (gene 1579) = assay: LTEA_HepaRG_CYP4A11: Life Technologies and Expression Analysis (LTEA) Assay for CYP4A11 using HepaRG (AID 2283486)
# In short: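 CYP4A11 transcript levels were quantified by TaqMan qRT-PCR after HepaRG human liver cells were treated for 48 hours with test chemicals (top 100 uM, half-log dilutions, 0.5% DMSO). Gain or loss of signal was fitted relative to DMSO.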
# [6] = read-out: Cytochrome P450 3A4 (Homo sapiens) (UniProt P08684); assay: LTEA_HepaRG_CYP3A4: Life Technologies and Expression Analysis (LTEA) Assay for CYP3A4 using HepaRG (AID 2283487)
# In short: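 HepaRG, 48 h exposure, 8-pt CRC from 100 uM (half-log), 0.5% DMSO, duplicates; serum-free induction medium. Readout: CYP3A4 mRNA, qRT-PCR, ACTB/GAPDH/POLR2A normalization. Bidirectional fit vs DMSO.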
# [7] = read-out: DNA damage-inducible transcript 3 (DDIT3), DDIT3 (gene 1649); assay: LTEA_HepaRG_DDIT3: Life Technologies and Expression Analysis (LTEA) Assay for DNA damage-inducible transcript 3 (DDIT3) using HepaRG (AID 2283488)
# In short: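 qRT-PCR readout (Fluidigm TaqMan), housekeeping-normalized to ACTB, GAPDH, POLR2A. HepaRG cells, 48 h exposure, 8-point half-log series from 100 uM in 0.5% DMSO, duplicates. Gain or loss of signal fitted against DMSO baseline.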
# [8] = read-out: Pro-epidermal growth factor (Homo sapiens) (UniProt P01133); assay: LTEA_HepaRG_EGF: Life Technologies and Expression Analysis (LTEA) Assay for Epidermal growth factor (EGF) using HepaRG (AID 2283489)
# In short: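 qRT-PCR readout of EGF transcript after 48 h chemical exposure of HepaRG cells; eight concentrations from 100 uM down in half-log steps, duplicate wells, 0.5% DMSO vehicle. Bidirectional curve fitting against DMSO baseline.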
# [9] = read-out: Early growth response protein 1 (EGR1) transcription factor, EGR1 (gene 1958); assay: LTEA_HepaRG_EGR1: Life Technologies and Expression Analysis (LTEA) Assay for Early growth response protein 1 (EGR1) transcription factor using HepaRG (AID 2283490)
# In short: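 HepaRG, 48 h exposure, 8-pt half-log series from 100 uM, 0.5% DMSO vehicle; EGR1 transcript by TaqMan qRT-PCR (Fluidigm array), housekeeping-normalized; bidirectional fit relative to DMSO baseline.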
# [10] = read-out: Ezrin (EZR), EZR (gene 7430); assay: LTEA_HepaRG_EZR: Life Technologies and Expression Analysis (LTEA) Assay for Ezrin (EZR) using HepaRG (AID 2283491)
# In short: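 Read-out is EZR transcript level by qRT-PCR, normalized to three housekeeping genes and fitted bidirectionally against the DMSO control. Human HepaRG cells received test chemicals for 48 h at eight half-log concentrations up to 100 uM in 0.5% DMSO.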
# [11] = read-out: Cytochrome P450 3A7 (Homo sapiens) (UniProt P24462); assay: LTEA_HepaRG_CYP3A7: Life Technologies and Expression Analysis (LTEA) Assay for CYP3A7 using HepaRG (AID 2283492)
# In short: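 CYP3A7 transcript levels were read by TaqMan qRT-PCR on Fluidigm arrays after 48 h chemical exposure of human HepaRG cells, with housekeeping-gene normalisation. Eight half-log concentrations up to 100 uM in 0.5% DMSO were tested in duplicate.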
# CYP3A5 (gene 1577) = assay: LTEA_HepaRG_CYP3A5: Life Technologies and Expression Analysis (LTEA) Assay for CYP3A5 using HepaRG (AID 2283493)
# In short: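 qRT-PCR read-out: CYP3A5 transcript in HepaRG lysates, housekeeping-normalized (ACTB/GAPDH/POLR2A), fitted bidirectionally against 0.5% DMSO baseline. Exposure 48 h, eight half-log concentrations up to 100 uM, duplicates.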
# [12] = read-out: Fatty Acid-Binding Protein 1 (FABP1), FABP1 (gene 2168); assay: LTEA_HepaRG_FABP1: Life Technologies and Expression Analysis (LTEA) Assay for Fatty Acid-Binding Protein 1 (FABP1) using HepaRG (AID 2283494)
# In short: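 qRT-PCR readout of FABP1 transcript (normalized to three housekeeping genes) after 48 h chemical exposure of HepaRG cells; eight concentrations, half-log steps, max 100 uM, 0.5% DMSO vehicle; gain or loss fitted relative to DMSO baseline.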
# [13] = read-out: Cytochrome P450 4A22 (Homo sapiens) (UniProt Q5TCH4); assay: LTEA_HepaRG_CYP4A22: Life Technologies and Expression Analysis (LTEA) Assay for Cytochrome P450 4A22 (CYP4A22) using HepaRG (AID 2283495)
# In short: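 HepaRG, 48 h post-plating -> serum-free induction medium; dosed 48 h, duplicate, 8 conc. (100 uM top, half-log), 0.5% DMSO. Readout: CYP4A22 mRNA by qRT-PCR, ACTB/GAPDH/POLR2A normalization; gain/loss fit relative to DMSO.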
# [14] = read-out: Cytochrome P450 7A1 (Homo sapiens) (UniProt P22680); assay: LTEA_HepaRG_CYP7A1: Life Technologies and Expression Analysis (LTEA) Assay for Cytochrome P450 7A1 (CYP7A1) using HepaRG (AID 2283496)
# In short: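 Using 0.5% DMSO as vehicle and baseline, chemicals were tested in duplicate over an 8-point range from 100 uM on HepaRG cells for 48 h; qRT-PCR signals were normalised to ACTB, GAPDH and POLR2A.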
# [15] = read-out: Glutathione S-Transferase (GSTA2), GSTA2 (gene 2939); assay: LTEA_HepaRG_GSTA2: Life Technologies and Expression Analysis (LTEA) Assay for Glutathione S-Transferase (GSTA2) using HepaRG (AID 2283497)
# In short: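 qRT-PCR readout of GSTA2 transcript, normalized to three housekeeping genes, fitted bidirectionally against 0.5% DMSO baseline. Differentiated HepaRG cells received compound for 48 h at 8 concentrations (top 100 uM, half-log steps).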
# CYP2C9 (gene 1559) = assay: LTEA_HepaRG_CYP2C9: Life Technologies and Expression Analysis (LTEA) Assay for CYP2C9 using HepaRG (AID 2283484)
# In short: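 HepaRG, 48 h dosing, 8-pt half-log series, top 100 uM, 0.5% DMSO vehicle. Read-out: CYP2C9 transcript by TaqMan qRT-PCR, housekeeping-normalized (ACTB/GAPDH/POLR2A). Gain or loss fitted vs DMSO baseline.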
# Sequence of Cytochrome P450 3A7 (Homo sapiens) (P24462 whole entry, looked up): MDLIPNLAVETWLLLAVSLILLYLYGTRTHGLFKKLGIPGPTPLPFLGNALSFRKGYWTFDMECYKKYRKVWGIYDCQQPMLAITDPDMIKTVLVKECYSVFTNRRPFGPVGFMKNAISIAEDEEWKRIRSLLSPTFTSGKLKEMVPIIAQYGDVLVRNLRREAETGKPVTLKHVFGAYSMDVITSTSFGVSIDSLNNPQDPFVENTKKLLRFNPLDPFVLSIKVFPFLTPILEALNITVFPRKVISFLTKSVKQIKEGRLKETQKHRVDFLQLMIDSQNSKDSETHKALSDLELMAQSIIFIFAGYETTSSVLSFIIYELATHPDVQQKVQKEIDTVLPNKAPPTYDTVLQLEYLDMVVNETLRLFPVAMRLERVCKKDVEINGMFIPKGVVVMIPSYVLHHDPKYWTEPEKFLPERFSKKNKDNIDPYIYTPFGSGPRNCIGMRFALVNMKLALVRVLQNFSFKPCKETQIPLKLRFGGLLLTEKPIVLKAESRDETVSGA
# Sequence of Cytochrome P450 3A4 (Homo sapiens) (P08684 whole entry, looked up): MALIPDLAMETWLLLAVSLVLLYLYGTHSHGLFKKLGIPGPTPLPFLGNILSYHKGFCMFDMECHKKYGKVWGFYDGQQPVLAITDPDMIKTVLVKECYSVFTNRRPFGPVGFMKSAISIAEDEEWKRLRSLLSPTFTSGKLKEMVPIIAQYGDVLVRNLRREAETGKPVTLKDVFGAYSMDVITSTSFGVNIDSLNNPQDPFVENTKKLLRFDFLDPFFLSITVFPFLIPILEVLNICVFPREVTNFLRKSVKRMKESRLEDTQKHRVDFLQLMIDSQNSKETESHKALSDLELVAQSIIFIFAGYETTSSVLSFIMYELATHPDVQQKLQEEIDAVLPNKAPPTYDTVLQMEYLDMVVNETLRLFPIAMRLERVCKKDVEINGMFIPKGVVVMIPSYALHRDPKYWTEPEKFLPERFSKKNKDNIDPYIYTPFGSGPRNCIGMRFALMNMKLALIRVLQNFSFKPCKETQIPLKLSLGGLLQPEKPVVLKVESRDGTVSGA
# Sequence of Cytochrome P450 2C19 (Homo sapiens) (P33261 whole entry, looked up): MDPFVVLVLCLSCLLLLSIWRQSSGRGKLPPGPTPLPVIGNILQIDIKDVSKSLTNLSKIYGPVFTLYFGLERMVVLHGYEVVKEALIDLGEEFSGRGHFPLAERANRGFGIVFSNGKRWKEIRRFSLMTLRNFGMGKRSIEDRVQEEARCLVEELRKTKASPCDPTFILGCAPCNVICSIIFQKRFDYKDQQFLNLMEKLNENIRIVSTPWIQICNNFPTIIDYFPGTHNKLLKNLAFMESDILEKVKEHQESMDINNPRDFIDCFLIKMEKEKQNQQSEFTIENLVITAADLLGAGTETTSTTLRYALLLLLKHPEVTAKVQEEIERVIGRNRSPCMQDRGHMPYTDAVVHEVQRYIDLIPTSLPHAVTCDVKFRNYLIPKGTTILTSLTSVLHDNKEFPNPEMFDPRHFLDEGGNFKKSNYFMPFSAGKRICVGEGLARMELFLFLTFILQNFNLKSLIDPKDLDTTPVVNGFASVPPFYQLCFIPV
smiles,measurement,setting,value
CN1CCN(Cc2cc(-c3ccc4[nH]c(=O)oc4c3)co2)[C@@H](c2ccc(F)cc2)C1,outcome,[1],inactive
same,AC50,[2],65.7 µM (active)
same,outcome,[3],inactive
same,AC50,[4],86.7 µM (active)
same,outcome,[5],inactive
same,outcome,CYP2C8 (gene 1558),inactive
same,AC50,CYP2E1 (gene 1571),50 µM (active)
same,AC50,CYP4A11 (gene 1579),78.5 µM (active)
same,outcome,[6],inactive
same,outcome,[7],inactive
same,outcome,[8],inactive
same,outcome,[9],inactive
same,outcome,[10],inactive
same,AC50,[11],11.5 µM (active)
same,outcome,CYP3A5 (gene 1577),inactive
same,outcome,[12],inactive
same,AC50,[13],50 µM (active)
same,outcome,[14],inactive
same,AC50,[15],12.2 µM (active)
Cc1cccc([N+](=O)[O-])c1C,outcome,[1],inactive
same,outcome,[2],inactive
same,outcome,[3],inactive
same,outcome,[4],inactive
same,outcome,CYP2C8 (gene 1558),inactive
same,outcome,CYP2C9 (gene 1559),inactive
same,outcome,CYP2E1 (gene 1571),inactive
same,outcome,CYP4A11 (gene 1579),inactive
same,outcome,[6],inactive
same,outcome,[7],inactive
same,outcome,[8],inactive
same,outcome,[9],inactive
same,outcome,[10],inactive
same,outcome,[11],inactive
same,outcome,CYP3A5 (gene 1577),inactive
same,outcome,[12],inactive
same,outcome,[13],inactive
same,outcome,[14],inactive
same,outcome,[15],inactive
Nc1nc(N)c2nc(CNc3ccc(C(=O)N[C@@H](CCC(=O)O)C(=O)O)cc3)cnc2n1,outcome,[1],inactive
same,AC50,[2],0.0998 µM (active)
same,outcome,[3],inactive
same,outcome,[4],inactive
same,outcome,CYP2C9 (gene 1559),inactive
same,AC50,CYP2E1 (gene 1571),0.098 µM (active)
same,outcome,CYP4A11 (gene 1579),inactive
same,outcome,[6],inactive
same,outcome,[7],inactive
same,outcome,[8],inactive
same,AC50,[9],0.102 µM (active)
same,outcome,[10],inactive
same,outcome,[11],inactive
same,AC50,CYP3A5 (gene 1577),0.0852 µM (active)
same,outcome,[12],inactive
same,outcome,[13],inactive
same,AC50,[14],0.162 µM (active)

# Reference: PubChem BioAssay (EPA / NIEHS)
